# Structures can show the parent of a compound that is named as a salt. ± gives the standard deviation of the averaged measurements.
# Test system: E. coli TESEC Mtb Asd
# Assay: growth (OD600 after 10 h); higher = more growth (less inhibition)
# Settings: arabinose induction (level): High; compound 0.1 mM; raw OD600 reference: median of DMSO wells 0.331, cell-free background 0.041
# Description: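 TESEC E. coli strains in which the native enzyme is deleted and replaced by arabinose-inducible Mtb Asd, DapB, CysH or TrpD, each grown in its selective medium. Strains were screened against the Prestwick library at 0.1 mM and 1% DMSO in 384-well format at low and high arabinose induction. Growth is read as OD600 after 10 h in triplicate.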
row,Structure (SMILES),growth
1,CC(N)C(O)c1ccccc1 (centres undefined) [Phenylpropanolamine hydrochloride],0.399 ± 0.022
2,CC[C@@]1([C@@H]2O[C@@H]([C@H]3O[C@@](O)(CO)[C@H](C)C[C@@H]3C)C[C@@H]2C)CC[C@H]([C@]2(C)CC[C@]3(C[C@H](O)[C@@H](C)[C@@H]([C@@H](C)[C@@H](OC)[C@H](C)C(=O)O)O3)O2)O1 [Monensin sodium salt],0.295 ± 0.028
3,CC(C)[N+](C)(CCC(C(N)=O)(c1ccccc1)c1ccccc1)C(C)C [Isopropamide iodide],0.268 ± 0.036
4,CN1C[C@H](C(=O)N[C@]2(C)O[C@@]3(O)[C@@H]4CCCN4C(=O)[C@H](Cc4ccccc4)N3C2=O)C[C@@H]2c3cccc4[nH]cc(c34)C[C@H]21 [Dihydroergotamine tartrate],0.116 ± 0.013
5,CN1[C@@H]2C[C@@H](OC(=O)[C@H](CO)c3ccccc3)C[C@H]1[C@@H]1O[C@@H]12 [Scopolamine hydrochloride],0.469 ± 0.011
6,CN1[C@@H]2CC[C@H]1C[C@@H](OC(=O)[C@H](CO)c1ccccc1)C2 [Hyoscyamine (L)],0.317 ± 0.073
7,CN(C)C(=O)Oc1ccc[n+](C)c1 [Pyridostigmine iodide],0.335 ± 0.049
8,CC[N+]1(C)CCCC(OC(=O)C(O)(c2ccccc2)c2ccccc2)C1 (centres undefined) [Pipenzolate bromide],0.299 ± 0.035
9,CC(Cc1ccccc1)NCCC(c1ccccc1)c1ccccc1 (centres undefined) [Prenylamine lactate],0.0468 ± 0.00058
10,C#C[C@]1(O)CC[C@H]2[C@@H]3CCC4=CC(=O)CC[C@]4(C)[C@H]3CC[C@@]21C [Ethisterone],0.344 ± 0.057
11,CCNCC(O)c1cccc(O)c1 (centres undefined) [Etilefrine hydrochloride],0.211 ± 0.025
12,COc1cccc(C2(O)CCCCC2CN(C)C)c1 (centres undefined) [Tramadol hydrochloride],0.31 ± 0.028
13,C=CCN1CC[C@]23c4c5ccc(O)c4O[C@H]2C(=O)CC[C@@]3(O)[C@H]1C5 [Naloxone hydrochloride],0.295 ± 0.066
14,O=c1[nH]c2ccccc2n1C1CCN(CCCC(c2ccc(F)cc2)c2ccc(F)cc2)CC1 [Pimozide],0.209 ± 0.024
15,CC[C@@H](CO)NC(=O)[C@@H]1C=C2c3cccc4[nH]cc(c34)C[C@H]2N(C)C1 [Methylergometrine maleate],0.228 ± 0.051
16,C[C@]12Cc3c[nH]nc3C[C@@H]1CC[C@@H]1[C@@H]2CC[C@@]2(C)[C@H]1CC[C@]2(C)O [Stanozolol],0.157 ± 0.011
17,"CN1CCC2(C)c3cc(O)ccc3N(C)C12 (single isomer, unassigned; (-)) [(-)-Eseroline fumarate salt]",0.194 ± 0.027
18,C[C@@H]1O[C@@H](O[C@@H]2C=C3CC[C@@H]4[C@H](CC[C@]5(C)[C@@H](c6ccc(=O)oc6)CC[C@]45O)[C@@]3(C)CC2)[C@H](O)[C@H](O)[C@H]1O [Proscillaridin A],0.117 ± 0.0017
19,COc1ccc(CN2CCNCC2)c(OC)c1OC [Trimetazidine dihydrochloride],0.301 ± 0.068
20,C[N+]1(C)CCOC(O)(c2ccc(-c3ccc(C4(O)C[N+](C)(C)CCO4)cc3)cc2)C1 (centres undefined) [Hemicholinium bromide],0.352 ± 0.026

row,Structure (SMILES),growth
1,OC(c1ccccc1)(c1ccccc1)C1CCNCC1 [Azacyclonol],0.296 ± 0.07
2,CCN(C(C)=O)c1cccc(-c2ccnc3c(C#N)cnn23)c1 [Zaleplon],0.243 ± 0.034
3,Cc1cc(C(C#N)c2ccc(Cl)cc2)c(Cl)cc1NC(=O)c1cc(I)cc(I)c1O (centres undefined) [Closantel],0.0773 ± 0.0025
4,C[C@]12CC[C@H](O)C[C@H]1CC[C@@H]1[C@@H]2C[C@@H](O)[C@]2(C)[C@@H](C3=CC(=O)OC3)CC[C@]12O [Digoxigenin],0.262 ± 0.025
5,COc1cc2c(c(OC)c1OC)-c1ccc(OC)c(=O)cc1[C@@H](NC(C)=O)CC2 [Colchicine],0.276 ± 0.063
6,C=C1C[C@@H]2[C@H](CC[C@]3(C)C(=O)CC[C@@H]23)[C@@]2(C)C=CC(=O)C=C12 [Exemestane],0.0993 ± 0.0088
7,C=C1CC[C@@]2(O)[C@H]3Cc4ccc(O)c5c4[C@@]2(CCN3CC2CC2)[C@H]1O5 [Nalmefene hydrochloride],0.193 ± 0.041
8,C[N+](C)(C)CCCCCCCCCC[N+](C)(C)C [Decamethonium bromide],0.369 ± 0.032
9,CCn1cc(C(=O)O)c(=O)c2cc3c(cc21)OCO3 [Oxolinic acid],0.156 ± 0.011
10,O=P1(N(CCCl)CCCl)NCCCO1 (centres undefined) [Cyclophosphamide],0.341 ± 0.066
11,CC(CCc1ccccc1)NC(C)C(O)c1ccc(O)cc1 (centres undefined) [Nylidrin],0.351 ± 0.062
12,NCCCNCCSP(=O)(O)O [Amifostine],0.372 ± 0.057
13,"CCC1(c2ccc(N)cc2)CCC(=O)NC1=O (centres undefined) [Glutethimide, para-amino]",0.393 ± 0.032
14,CCN(CC)C(C)C(=O)c1ccccc1 (centres undefined) [Amfepramone hydrochloride],0.256 ± 0.064
15,C=C(C)[C@@H]1[C@H]2OC(=O)[C@@H]1[C@]1(O)C[C@H]3O[C@]34C(=O)O[C@H]2[C@]14C [Picrotoxinin],0.343 ± 0.016
16,CC1C=CC=CCCC=CC=CC=CC=CC(OC2OC(C)C(O)C(N)C2O)CC2OC(O)(CC(O)C(O)CCC(O)CC(O)CC(O)CC(=O)OC(C)C(C)C1O)CC(O)C2C(=O)O (centres undefined) [Nystatine],0.23 ± 0.021
17,CC(C)CC(N(C)C)C1(c2ccc(Cl)cc2)CCC1 (centres undefined) [Sibutramine HCl],0.213 ± 0.043
18,CCC1(CC)C(=O)C=CNC1=O [Pyrithyldione],0.398 ± 0.047
19,CCN(C)C(=O)Oc1cccc([C@H](C)N(C)C)c1 [Rivastigmine],0.325 ± 0.068

# — the supplement of paper PMC9262897, “Low-cost anti-mycobacterial drug discovery using engineered E. coli” (Nature Communications, 2022)
